Experiment [1] can be described thus: ATG_CRE_CIS: Attagene CIS-FACTORIAL HepG2 Assay for human cAMP Responsive Element (CRE) binding protein 3 (AID 2282926). The following applies: HepG2 CRE cis-reporter, Attagene multiplexed mRNA; actives raise or lower the signal. The procedure, abridged: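 HepG2 cells transiently transfected with a multiplexed reporter library (CRE-driven unit among them) were dosed for 24 h. Reporter mRNA was quantified by RT-PCR, fluorescent labelling, HpaI digestion and capillary electrophoresis, with bidirectional fitting against DMSO baseline.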

The target of experiment [2] is CCAAT/enhancer-binding protein beta (Homo sapiens) (UniProt P17676). The experiment in a line: ATG_C_EBP_CIS: Attagene CIS-FACTORIAL HepG2 Assay for human CCAAT/Enhancer Binding Protein (C/EBP) beta (AID 2282927). The following applies: HepG2 Attagene cis-factorial transcription factor reporter; actives raise or lower the signal. Summed up:
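HepG2, transient MRTU transfection, 24 h treatment. RT-PCR plus CE fluorescence; DMSO negative control, bidirectional fit.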

Experiment [3] can be described thus: ATG_CMV_CIS: Attagene CIS-FACTORIAL HepG2 Assay for human CMV (Internal Marker) (AID 2282928).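 Note: endpoint acts as a background internal control marker rather than a target.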 The following applies: HepG2 CMV promoter reporter, transcription factor profiling; actives raise or lower the signal. The procedure, abridged: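 HepG2 cells transiently transfected with multiple cis-regulated reporter units; 24 h compound exposure. Reporter mRNA quantified by RT-PCR, 6-FAM primer-extension labeling, HpaI digestion and capillary electrophoresis; bidirectional fitting against DMSO baseline.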

Experiment [4] in a line: ATG_DR4_LXR_CIS: Attagene CIS-FACTORIAL HepG2 Assay for human Liver X Receptor (LXR), DR4 submotif (AID 2282929). The following applies: HepG2 Attagene DR4 cis-reporter, mRNA transcription; actives raise or lower the signal. The procedure, abridged:
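Endogenous factor activity at a DR4 cis-element is read as reporter mRNA in transiently transfected HepG2 cells. Exposure lasts 24 h; transcripts are amplified, fluorescently labelled and sized by capillary electrophoresis, with DMSO as baseline.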

The target in experiment [5] is Aryl hydrocarbon receptor (Homo sapiens) (UniProt P35869). As to the kind of experiment: ATG_Ahr_CIS: Attagene CIS-FACTORIAL HepG2 Assay for human Aryl Hydrocarbon Receptor (Ahr) (AID 2282930). Conditions: HepG2 AhR cis-factorial reporter transcription; actives raise or lower the signal. The procedure, abridged: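 Endogenous factor activity is tracked through cis-promoter reporter units transfected into HepG2 cells. Transcript levels at 24 h are read by fluorescent RT-PCR and capillary electrophoresis, with activity in either direction scored relative to DMSO.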
Aryl hydrocarbon receptor (Homo sapiens), sequence (P35869 whole entry, looked up): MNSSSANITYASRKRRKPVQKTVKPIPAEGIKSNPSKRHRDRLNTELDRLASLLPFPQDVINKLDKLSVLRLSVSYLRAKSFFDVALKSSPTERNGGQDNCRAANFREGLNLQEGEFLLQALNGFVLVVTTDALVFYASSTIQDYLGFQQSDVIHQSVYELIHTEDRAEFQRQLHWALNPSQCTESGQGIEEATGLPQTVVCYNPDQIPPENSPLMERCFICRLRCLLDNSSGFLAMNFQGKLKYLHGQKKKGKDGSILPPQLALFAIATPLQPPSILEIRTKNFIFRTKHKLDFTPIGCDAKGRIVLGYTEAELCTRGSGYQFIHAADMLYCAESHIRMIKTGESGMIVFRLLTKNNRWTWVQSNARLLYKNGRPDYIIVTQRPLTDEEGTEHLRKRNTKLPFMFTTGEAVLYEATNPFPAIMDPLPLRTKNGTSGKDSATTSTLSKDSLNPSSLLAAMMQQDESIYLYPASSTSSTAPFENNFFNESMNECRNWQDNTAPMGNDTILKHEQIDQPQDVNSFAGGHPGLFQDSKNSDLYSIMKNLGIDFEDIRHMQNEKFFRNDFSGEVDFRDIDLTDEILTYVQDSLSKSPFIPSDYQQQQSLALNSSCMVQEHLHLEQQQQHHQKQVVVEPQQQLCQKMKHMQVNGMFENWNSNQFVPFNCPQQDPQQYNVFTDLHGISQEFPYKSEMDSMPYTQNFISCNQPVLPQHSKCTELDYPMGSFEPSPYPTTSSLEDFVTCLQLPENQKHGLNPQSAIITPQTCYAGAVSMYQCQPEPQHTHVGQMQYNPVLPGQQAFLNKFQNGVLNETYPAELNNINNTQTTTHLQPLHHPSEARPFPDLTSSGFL

Experiment [6] can be described thus: ATG_AP_1_CIS: Attagene CIS-FACTORIAL HepG2 Assay for human Activator Protein 1 (AP-1) (AID 2282931). The following applies: HepG2 Attagene cis-factorial AP-1 reporter mRNA; actives raise or lower the signal. Summed up:
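Fluorescence of labelled PCR fragments separated by capillary electrophoresis gives reporter mRNA levels. HepG2 with transfected cis-regulated reporter units, 24 h exposure; DMSO serves as baseline for bidirectional curve fits.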

Experiment [7] can be described thus: ATG_AP_2_CIS: Attagene CIS-FACTORIAL HepG2 Assay for human Activator Protein 2 (AP-2) (AID 2282932). Conditions: HepG2 AP-2 cis-reporter, Attagene transcription factor profiling; actives raise or lower the signal. The procedure, abridged: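 HepG2 cells transiently transfected with cis-element reporter units and exposed for 24 h. Reporter mRNA measured by RT-PCR, FAM labelling, HpaI digestion and capillary electrophoresis. Changes in either direction fitted relative to DMSO.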

Experiment [8] in a line: ATG_BRE_CIS: Attagene CIS-FACTORIAL HepG2 Assay for human Bone Morphogenetic Protein (BMP) Response Element (BRE) (AID 2282933). Conditions: HepG2 BMP response element reporter, Attagene transcription factor profiling; actives raise or lower the signal. Summed up: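 Read-out: reporter mRNA induction quantified by RT-PCR and capillary electrophoresis after 24 h chemical exposure of transfected HepG2 cells. Endogenous factor activity on the BMP response element; gain or loss fitted against DMSO baseline.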

In experiment [9] the target is Retinoic acid receptor alpha (Homo sapiens) (UniProt P10276). The experiment in a line: ATG_DR5_RAR_CIS: Attagene CIS-FACTORIAL HepG2 Assay for human Retinoic Acid Receptor Alpha (RARE), DR5 submotif (AID 2282934).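 For AC50: reporter responds to endogenous RAR alpha beta and gamma in HepG2 not RARA alone.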 Conditions: HepG2 Attagene cis-factorial RARE DR5 reporter, mRNA; actives raise or lower the signal. Summed up: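 After 24 h of chemical exposure, transiently transfected HepG2 cells were lysed for total RNA; the DR5-regulated reporter transcript was quantified via RT-PCR and capillary electrophoresis, with activity fitted bidirectionally against DMSO.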
Retinoic acid receptor alpha (Homo sapiens), sequence (P10276 whole entry, looked up): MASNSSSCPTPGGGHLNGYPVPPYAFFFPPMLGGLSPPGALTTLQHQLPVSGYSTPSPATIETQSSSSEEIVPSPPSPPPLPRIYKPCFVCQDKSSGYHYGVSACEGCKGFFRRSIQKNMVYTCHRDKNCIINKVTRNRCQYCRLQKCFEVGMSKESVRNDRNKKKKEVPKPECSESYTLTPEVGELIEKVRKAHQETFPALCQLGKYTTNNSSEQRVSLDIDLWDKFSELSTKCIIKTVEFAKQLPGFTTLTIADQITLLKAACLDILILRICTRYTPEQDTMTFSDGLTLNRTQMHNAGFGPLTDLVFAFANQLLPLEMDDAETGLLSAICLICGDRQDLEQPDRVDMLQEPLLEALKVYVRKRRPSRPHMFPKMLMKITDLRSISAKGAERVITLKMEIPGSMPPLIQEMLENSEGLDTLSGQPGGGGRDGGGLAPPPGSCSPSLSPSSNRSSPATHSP

The target in experiment [10] is Transcription factor E2F1 (Homo sapiens) (UniProt Q01094). The experiment in a line: ATG_E2F_CIS: Attagene CIS-FACTORIAL HepG2 Assay for human E2F Transcription Factor 1 (AID 2282935). The following applies: HepG2 Attagene cis-reporter, E2F reporter RNA transcripts; actives raise or lower the signal. Summed up:
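Endogenous E2F1 activity read through cis-promoter reporter units transfected into HepG2. After 24 h compound treatment, reporter mRNA measured by RT-PCR, HpaI digestion and capillary electrophoresis. Bidirectional fit versus DMSO.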

SMILES strings stand for the structures. Activity calls are given as the source filed them. Rule for the calls: active = hit-call score of the fitted dose curve at least 0.9, where 1 is the maximum; inactive = score below 0.9.

By AC50 is commonly meant the concentration giving half of the maximal activity seen.

CCAAT/enhancer-binding protein beta (Homo sapiens), sequence (P17676 whole entry, looked up): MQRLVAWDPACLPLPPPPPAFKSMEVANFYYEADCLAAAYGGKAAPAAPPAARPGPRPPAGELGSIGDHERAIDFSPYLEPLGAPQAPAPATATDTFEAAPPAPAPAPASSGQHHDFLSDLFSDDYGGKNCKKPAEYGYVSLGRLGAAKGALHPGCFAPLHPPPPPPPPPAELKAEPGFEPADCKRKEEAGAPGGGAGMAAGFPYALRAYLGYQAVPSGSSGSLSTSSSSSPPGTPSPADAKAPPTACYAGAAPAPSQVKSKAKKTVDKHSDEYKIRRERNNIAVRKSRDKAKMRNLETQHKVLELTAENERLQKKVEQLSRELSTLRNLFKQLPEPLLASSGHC
Transcription factor E2F1 (Homo sapiens), sequence (Q01094 whole entry, looked up): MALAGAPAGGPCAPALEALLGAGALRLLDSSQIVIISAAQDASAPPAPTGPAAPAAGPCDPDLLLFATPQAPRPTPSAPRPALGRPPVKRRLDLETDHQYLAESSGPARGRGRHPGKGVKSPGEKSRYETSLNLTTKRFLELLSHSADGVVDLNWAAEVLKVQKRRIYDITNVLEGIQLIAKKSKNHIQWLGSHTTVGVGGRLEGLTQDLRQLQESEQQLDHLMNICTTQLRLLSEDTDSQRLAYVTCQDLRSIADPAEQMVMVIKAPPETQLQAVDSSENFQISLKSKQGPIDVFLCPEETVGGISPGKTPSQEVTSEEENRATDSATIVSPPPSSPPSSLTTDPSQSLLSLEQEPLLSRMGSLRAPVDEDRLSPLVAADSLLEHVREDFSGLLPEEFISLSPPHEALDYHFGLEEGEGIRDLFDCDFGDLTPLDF

With `c1ccc2c(c1)ccc1cc3c(ccc4ccccc43)cc12`, the outcome in experiment [1], in experiment [2], in [3], in experiment [4], in [6] and in experiment [7] was inactive. In addition, the molecule was classed as inactive in experiment [8], in [9] and in experiment [10]. In [5], the half-maximal activity concentration (AC50) is 0.0244 µM (active).

Consider `O=C1CCCC(=O)O1`, for which the molecule was classed as inactive in [1], in [2], in [3], in experiment [4], in experiment [5] and in [6]. The call in experiment [7], in [8], in [9] and in [10] was inactive.

Consider `COc1cc(C)ccc1C(C)C`, for which the molecule was classed as inactive in [1], in experiment [2], in [3], in experiment [4], in [5] and in experiment [6]. For the same molecule, the call in experiment [7], in experiment [8], in experiment [9] and in [10] was inactive.

For `C/C=C\C/C=C/CCCCCCCCOC(C)=O`, the result in experiment [1], in experiment [2], in [3], in experiment [5], in experiment [7] and in [9] was inactive. The result in [10] was inactive. In addition, the half-maximal activity concentration (AC50) is 122 µM (active) in experiment [4], 134 µM (active) in [6] and 67.9 µM (active) in experiment [8].

In the case of `CCCCCCCCc1ccc(Nc2ccc(CCCCCCCC)cc2)cc1`, the molecule was classed as inactive in experiment [1], in experiment [2], in experiment [3], in experiment [4], in experiment [5] and in [6]. Besides, the molecule was classed as inactive in [7], in [8], in experiment [9] and in experiment [10].

With `ON(Cc1ccccc1)Cc1ccccc1`, the outcome in experiment [1], in experiment [2], in [3], in [4], in experiment [5] and in experiment [6] was inactive. Also, the molecule was classed as inactive in experiment [7], in experiment [8], in experiment [9] and in experiment [10].

As to `O=C(O)C(c1ccc(Cl)cc1)c1ccc(Cl)cc1`, the outcome in experiment [1], in experiment [2], in [3], in experiment [4], in [5] and in experiment [6] was inactive. The molecule was classed as inactive in experiment [7], in experiment [8], in experiment [9] and in [10].

On to `N=c1ccn2c(n1)O[C@H]1[C@H](O)[C@@H](CO)O[C@H]12`, for which the result in experiment [1], in experiment [2], in experiment [3], in experiment [4], in [5] and in experiment [6] was inactive. Also, the molecule was called inactive in [7], in experiment [8], in experiment [9] and in [10].

Take `CCCCCc1ccc(Cl)cc1`: the molecule was classed as inactive in experiment [1], in experiment [2], in experiment [4], in experiment [5], in experiment [6] and in experiment [7]. The molecule was classed as inactive in experiment [8]. The AC50 in experiment [3] is 66.4 µM (active); in experiment [9], 84.1 µM (active); in [10], 61.5 µM (active).

Take `O=c1c2ccccc2oc2ccccc12`: the outcome in experiment [1], in experiment [2], in experiment [3], in experiment [4], in experiment [5] and in [6] was inactive. Besides, the result in experiment [7], in [8], in experiment [9] and in experiment [10] was inactive.

As to `CC(=O)OC(C)C`, the molecule was called inactive in [1], in experiment [2], in [3], in experiment [4], in [5] and in experiment [6]. The molecule was called inactive in experiment [7], in [8], in [9] and in experiment [10].

As for `CN(C)c1ccc(C(=N)c2ccc(N(C)C)cc2)cc1`, the concentration at half-maximal activity (AC50) in experiment [1] was 0.399 µM (active); in [2] it was 0.871 µM (active); in experiment [4], 0.056 µM (active); in experiment [5], 0.334 µM (active); in experiment [8] it was 7.22 µM (active); in experiment [9] it was 7.38 µM (active). The outcome in experiment [3], in experiment [6], in [7] and in experiment [10] was inactive.

As to `O=S(=O)(O)c1ccccc1C=Cc1ccc(-c2ccc(C=Cc3ccccc3S(=O)(=O)O)cc2)cc1`, the outcome in experiment [1], in experiment [2], in [3], in [4], in experiment [5] and in [6] was inactive. In addition, the call in [7], in experiment [9] and in experiment [10] was inactive. Also, the concentration at half-maximal activity (AC50) in experiment [8] is 39.6 µM (active).

As to `CC(=O)OCc1ccco1`, the result in experiment [1], in [2], in experiment [3], in experiment [4], in experiment [5] and in experiment [6] was inactive. Moreover, the molecule was called inactive in [7], in [8], in experiment [9] and in experiment [10].

For the molecule `C=C(C)C(=O)OCC(C)C`, the outcome in [1], in experiment [2], in experiment [3], in experiment [4], in experiment [5] and in experiment [6] was inactive. Further, the outcome in experiment [7], in experiment [8], in experiment [9] and in [10] was inactive.

As for `O=C1c2ccccc2C(=O)C1c1nc2ccccc2c(Br)c1O`, the molecule was classed as inactive in [1], in experiment [2], in experiment [3], in experiment [4], in experiment [6] and in experiment [7]. Also, the molecule was called inactive in [9] and in experiment [10]. For the same molecule, the half-maximal activity concentration (AC50) is 0.388 µM (active) in [5] and 100 µM (active) in experiment [8].

Turning to `O=C(O)c1cc2ccccc2nc1C(=O)O`, the outcome in experiment [1], in [2], in experiment [3], in [4], in [6] and in [7] was inactive. Also, the molecule was classed as inactive in [8], in [9] and in experiment [10]. Moreover, in experiment [5], the AC50 was 41.1 µM (active).

For `C[Si](C)(C)O[Si](O)(O)O`, the molecule was classed as inactive in [1], in experiment [2], in experiment [3], in experiment [4], in [5] and in experiment [6]. Also, the result in experiment [7], in experiment [8], in [9] and in [10] was inactive.

Regarding `CC(=O)c1ccc[nH]1`, the molecule was classed as inactive in experiment [1], in experiment [2], in [3], in experiment [4], in experiment [5] and in experiment [6]. Also, the call in [7], in experiment [8], in experiment [9] and in experiment [10] was inactive.

Consider `CN1C(=O)N(C)C(O)C1O` (stereo not given), for which the outcome in experiment [1], in [2], in experiment [3], in experiment [4], in [5] and in experiment [6] was inactive. The call in [7], in [8], in experiment [9] and in [10] was inactive.

Regarding `C=C(C)CCO`, the outcome in experiment [1], in experiment [2], in experiment [3], in [4], in [5] and in experiment [6] was inactive. The molecule was classed as inactive in experiment [7], in [8], in experiment [9] and in [10].

In the case of `CCCCCCCC/C=C\CCCCCCCC(=O)OCCO`, the AC50 in experiment [1] was 50 µM (active); in experiment [2], 69 µM (active); in [4] it was 50 µM (active); in experiment [6] it was 50 µM (active); in experiment [9], 59.4 µM (active). For the same molecule, the outcome in experiment [3], in experiment [5], in experiment [7], in [8] and in [10] was inactive.

For the origin of these results see PubChem BioAssay (EPA / NIEHS).
